Here are results for ten compounds from PubChem BioAssay (EPA / NIEHS).

Calls of active or inactive are those of the source. The calls were made as follows: active = hit-call score of the fitted dose curve at least 0.9, where 1 is the maximum; inactive = score below 0.9.

The test in a line: CCTE_Padilla_ZF_Score.Spine: CCTE's 144 Hour Post-fertilization zebrafish Assay Score for Spine Malformation, Padilla Lab (AID 2284407). The procedure:
CCTE_Padilla_ZF_Phenotype_Score is a whole embryo, multiplexed assay using zebrafish ova exposed for 144 hours post fertilization on a 96-well plate.CCTE_Padilla_ZF_Score.Spine is one of one assay component(s) measured or calculated from the CCTE_Padilla_ZF_Phenotype_Score assay. It is designed to make measurements of zebrafish development as detected with brightfield microscopy of developing zebrafish embryos.Data from the assay component CCTE_Padilla_ZF_Score.Spine was analyzed into 1 assay endpoints. This assay endpoint, CCTE_Padilla_ZF_Score.Spine, was analyzed in the positive analysis fitting direction relative to DMSO as the negative control and baseline of activity. Using a type of viability reporter, gain-of-signal activity can be used to understand changes in developmentals as they relate to the whole embryo. To generalize the intended target to other relatable targets, this assay endpoint is annotated to the zebrafish development intended target family, where the subfamily is body axis morphogenesis.
Zebrafish husbandry: Wild type adult zebrafish (Danio rerio; undefined outbred stock obtained from Aquatic Research Organisms, Hampton, NH, 03842) were housed in an AAALAC-approved animal facility at 28C with a 14:10 h light: dark cycle (lights on at 08:30 h). Adult fish (2-3 females per male; density = 15-20 adults per tank) were kept in one of several 9-liter (L) flow-through colony tanks (Aquaneering Inc., San Diego, CA). All adults in a colony tank were placed in a 2 L (static) breeding tank (Aquatic Habitats, Apopka, FL) one hour prior to light onset. Typically, adults from two to three colony tanks were mated on the same day. Two hours after light onset the adults were returned to the colony tank. All embryos were gathered from each breeder tank, pooled, and placed in a 28C water bath for 2 h, followed by two washes with 0.06% bleach (v/v) in 10% Hanks' Balanced Salt Solution (13.7 mM NaCl 0.54 mM KCl, 25 uM Na2HPO4, 130 uM CaCl2 100 um MgSO4 and 420 um NaHCO3,), hereafter referred to as Hanks' solution, for 5 min in order to remove any residual bacteria or fungi. Immediately following washing, the embryos were examined, and healthy embryos were separated from dead or unfertilized eggs and moved into fresh Hanks'. Chemical exposures: Zebrafish embryos were exposed in 96-well plates. Between 6- and 8-hours post fertilization (hpf), healthy embryos (with chorions) were transferred, one embryo per well, into 96 well (0.5 mL) microtiter plates (Cell Culture-Treated, Flat-Bottom Microplate 96 well [Corning Costar, Kennebunk, ME; Cat 09-761-145]) filled with 200 uL of Hanks' solution. A random number generator was used to assign the order in which the rows of embryos were plated in 96 well plates each week. After plating, the embryos were dosed with 0.8 uL of the chemical dosing solution then immediately sealed with AlumaSeal II (Excel Scientific Inc, Victorville, CA) to prevent volatilization of the chemicals, and then placed in a leakproof secondary container. These containers were placed in an incubator maintained on a 14:10 h light: dark cycle at 26C for rearing. On 5 dpf, live larvae were gently moved out of the plate with test chemicals and into a new 96 well mesh plate (Millipore Corp., Bedford, MA) with just the Hanks' solution. Once within the mesh well plate, the animals were rinsed with 400 uL of fresh Hanks' three times, and then the plates were covered with a non-adhesive material (Microseal A, BioRad, Hercules, CA), plate lid added, and then plate sides wrapped in Parafilm (PM992, Bermis Company, Neenah, WI), and returned to the incubator. […]
Regarding `FC(F)C(F)(F)COCC1CO1` (stereo not given), the outcome was inactive.

As to `O=S(=O)(O)CCC(F)(F)C(F)(F)C(F)(F)C(F)(F)C(F)(F)C(F)(F)F`, the call was inactive.

Consider `FC(F)(F)C(F)(F)C(F)(F)C(F)(F)C(F)(F)C(F)(F)I`, for which the result was inactive.

With `FC(F)=C(F)C(F)(F)C(F)(F)C(F)(F)C(F)(F)C(F)(F)C(F)(F)F`, the call was inactive.

For the compound `FC(F)(F)COC(OCC(F)(F)F)OCC(F)(F)F`, the outcome was inactive.

`O=C(Cl)C(F)(F)C(F)(F)C(F)(F)C(=O)Cl`: the outcome was inactive.

Turning to `NCC(F)(F)C(F)(F)C(F)(F)C(F)(F)F`, the outcome was inactive.

As for `OC(O)(C(F)C(O)(O)C(F)(F)F)C(F)(F)F`, the result was inactive.

`C[Si](C)(C)C(F)(F)C(F)(F)C(F)(F)F`: the outcome was inactive.

On to `OCCC(F)(F)C(F)(F)C(F)(F)C(F)(F)F`, for which the call was inactive.
